Data reported in PubChem BioAssay (Tox21).
Inconclusive results are not listed. The source made the active and inactive calls. Unless noted, calls follow the shape of the dose curve; as a rule, active = well fitted curve in the direction sought with a large enough effect in the repeat runs; inconclusive = weak or mixed curves; inactive = no such curve, though single readings can be large; an effect the other way counts as inactive or inconclusive.

Key:
[1] = qHTS assay to identify small molecule agonists of the RXR signaling pathway - cell viability counter screen (AID 1159529);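 also: HEK 293T cells carrying an RXR-alpha UAS beta-lactamase reporter; series mostly up to about 77 µM; nearly all actives have a fitted effect of over 50% in size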
In short: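 Counter screen: CellTiter-Glo luminescence. Cells: RXR-alpha-UAS-bla HEK 293T. Medium: 2% charcoal-stripped FBS. Treatment: 16 h, 37 C. Reagent incubation: 30 min, RT.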

[2] = qHTS assay to identify small molecule antagonists of the retinoid acid receptor (RAR) signaling pathway - cell viability counter screen (AID 1159551); also: nearly all actives have a fitted effect of over 35% in size
In short: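 Viability of C3RL4 cells is quantified from ATP by luminescence after 6 h treatment at 37 C with compounds and 1 uM retinol.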

[3] = qHTS assay to identify small molecule antagonists of the retinoic acid receptor (RAR) signaling pathway (AID 1159552; also: nearly all actives have a fitted effect of over 50% in size)
In short: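 Antagonism of retinol-induced RARE reporter activity was measured in C3RL4 cells. Exposure to compounds and 1 uM final retinol lasted 6 hr at 37 C, with luminescence as endpoint.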

[4] = qHTS assay to identify small molecule agonists of the retinoic acid receptor (RAR) signaling pathway (AID 1159553); also: potency is read from the fitted curve at half-maximal effect
In short: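 Compounds dissolved in DMSO were pinned onto C3RL4 cells seeded the previous day, and plates were held 6 hr at 37 C. RARE-driven luciferase output was then read by luminescence.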

[5] = qHTS assay to identify small molecule antagonists of the estrogen related receptor (ERR) signaling pathway - cell viability counter screen (AID 1224818);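 also: series mostly up to about 46 µM; viability measured after 17.5 h of compound exposure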
In short: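 Cytotoxicity check run alongside the ERR antagonist screen: cells exposed to test compounds 17.5 h at 37 C, viability taken as CellTiter-Fluor fluorescence intensity.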

[6] = qHTS assay to identify small molecule antagonists of the estrogen related receptor (ERR) signaling pathway (AID 1224819; also: series mostly up to about 46 µM; nearly all actives have a fitted effect of over 50% in size)
In short: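 ERR reporter cells were plated at 2,000 cells/well and left 6 h at 37 C/5% CO2 before pin-tool transfer of compounds in DMSO. After 18 h at 37 C, One-Glo was added and luminescence was read 30 min later at room temperature.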

[7] = qHTS assay to identify small molecule agonists of the estrogen related receptor (ERR) signaling pathway (AID 1224820)
In short: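 After 6 h plating (2,000 cells/well) and 18 h compound treatment at 37 C, ERR cells were lysed with One-Glo and luminescence read after 30 min at room temperature.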

[8] = test system: estrogen-related receptor alpha (ERRalpha) with PGC-1alpha coactivator, human; experiment: qHTS assay to identify small molecule antagonists of the estrogen related receptor signaling pathway with the pleiotropic PPARgamma coactivator (PGC) (AID 1224821; calls by dose curve;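 also: series mostly up to about 46 µM; lower luminescence signal means antagonism of PGC/ERR signalling; nearly all actives have a fitted effect of over 50% in size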)
In short: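 Luminescence from One-Glo luciferase reagent (30 min, room temperature) measured after 18 h compound treatment at 37 °C. Cells carry the PGC/ERR reporter and were seeded 6 h prior to dosing.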

[9] = qHTS assay to identify small molecule antagonists of the estrogen related receptor signaling pathway with the pleiotropic PPARgamma coactivator (PGC) cell viability counter screen (AID 1224822;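 also: series mostly up to about 46 µM; viability read after 17.5 h compound exposure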)
In short: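 Viable cell signal (CellTiter-Fluor, 30 min, 37 C/5% CO2) was measured in PGC/ERR cells after a 17.5 h compound incubation.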

[10] = qHTS assay to identify small molecule agonists of the estrogen related receptor signaling pathway with the pleiotropic PPARgamma coactivator (PGC) (AID 1224823)
In short: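 Luminescence from One-Glo reagent (30 min, room temperature) was read after 18 h compound treatment at 37 C of PGC/ERR cells plated 6 h beforehand; compounds delivered in DMSO by pin tool.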

Measured: Potency

OCC(O)[C@@H](O)[C@H](O)[C@H](O)CO[C@H]1O[C@H](CO)[C@@H](O)[C@H](O)[C@H]1O (stereo partly drawn)
inactive: [1] | [2]

O=C(O)c1ccccc1-c1ccc(C(F)(F)F)cc1
inactive: [1] | [2]

COC(C(=O)O)c1ccccc1 (stereo not drawn)
inactive: [1] | [2]

O=c1[nH]c(=O)n([C@H]2O[C@H](CO)[C@@H](O)[C@@H]2O)cc1/C=C\Br
inactive: [1] | [2]

CCCCCCC(=O)OCC
inactive: [1] | [2] | [3] | [4]

O=C1OC(=O)c2cc([N+](=O)[O-])ccc21
inactive: [1] | [2]

CCCCCCOC(=O)CC(CC(=O)OCCCCCC)(OC(=O)CCC)C(=O)OCCCCCC
inactive: [1] | [2] | [4]

CSc1nc(NC2CC2)nc(NC(C)(C)C)n1
inactive: [1] | [2]

CC(C)CCCCCCN
inactive: [1] | [2]

CNC(=O)c1c(I)c(NC(=O)CCCCC(=O)Nc2c(I)c(C(=O)O)c(I)c(C(=O)NC)c2I)c(I)c(C(=O)O)c1I
inactive: [1] | [2] | [3] | [4]

CCCC(C)CO (stereo not drawn)
inactive: [1] | [2] | [3] | [4]

CC(C)c1ccc2oc3nc(N)c(C(=O)O)cc3c(=O)c2c1
active: [4] 2.11 µM
inactive: [1] | [2] | [3]

Cc1onc(-c2ccccc2)c1-c1ccc(S(N)(=O)=O)cc1
inactive: [1] | [2] | [4]

N#CC1(O)CCCCC1
inactive: [1] | [2]

C=C(C)C(=O)OCCC(C)OC(=O)C(=C)C (stereo not drawn)
inactive: [1] | [2] | [4]

CCC(=O)/C=C/c1ccc(OC)cc1
inactive: [1] | [2] | [3]
active: [4] 61.1 µM

O=S(=O)(O)c1ccccc1O
inactive: [1] | [2] | [3] | [4]

CC(=O)NC(Cc1ccccc1)C(=O)O (stereo not drawn)
inactive: [1] | [2] | [3] | [4]

CC(=O)CCc1ccc(O)cc1
inactive: [1] | [2]

C#CC(C)(O)CC(C)C (stereo not drawn)
inactive: [1] | [2] | [3] | [4]

COc1nc(C)nc(N)n1
inactive: [1] | [2]

COc1ccc(COC=O)cc1
inactive: [1] | [2] | [4]

CCCCNc1ccccc1
inactive: [1] | [2] | [3] | [4]

CC(C)COC(=O)C(C)C
inactive: [1] | [2] | [4]

COC(=O)[C@H]1[C@H]2C[C@@H]3c4[nH]c5cc(OC)ccc5c4CCN3C[C@H]2C[C@@H](OC(=O)COc2ccc(OC)cc2)[C@@H]1OC
inactive: [1] | [2] | [3] | [4]

Cc1nc(-c2ccc(OCC(C)C)c(C#N)c2)sc1C(=O)O
inactive: [1] | [2]
active: [4] 0.0944 µM

O=[N+]([O-])c1ccc(Oc2ccc([N+](=O)[O-])cc2)cc1
inactive: [1] | [2] | [4]

CCO[Si](C)(OCC)OCC
inactive: [1] | [2] | [4]

CCOC(=O)Nc1ccc2c(c1)N(C(=O)CCN1CCOCC1)c1ccccc1S2
inactive: [1] | [2] | [4]

c1ccc(SCCSc2ccccc2)cc1
active: [4] 6.06 µM
inactive: [1] | [2]

C=C(C)C1CC=C(C)C(O)C1 (stereo not drawn)
inactive: [1] | [2] | [3] | [4]

O=C1CC2(CCCC2)CC(=O)N1
inactive: [1] | [2] | [3] | [4]

COc1cc(CCC(C)=O)ccc1O
inactive: [1] | [2] | [3] | [4]

C[C@H]1O[C@@H](n2cc(F)c(=O)[nH]c2=O)[C@H](O)[C@@H]1O
not listed: [3]
inactive: all other assays above

CCCCCCCCCCCCCCC
inactive: [1] | [2] | [4]

CCCCCN(CCCCC)C(=O)C(CCC(=O)O)NC(=O)c1ccc(Cl)c(Cl)c1 (stereo not drawn)
inactive: [1] | [2] | [3] | [4] | [5] | [9]

CCCOc1ccccc1-c1nc2n[nH]nc2c(=O)[nH]1
inactive: [1] | [2] | [3] | [4] | [5] | [9]

CCCCCCCCCCCl
inactive: [1] | [2]

CC(C)(C)N(CCO)CCO
inactive: [1] | [2] | [4]

CC(C)(C)C(=O)/C=C/c1ccc(Cl)cc1
inactive: [1] | [2] | [4]

O=C(O)c1cccc(C(=O)O)n1
inactive: [1] | [2] | [3] | [4]
